# Laboratory results: PMC5540273 (PLoS ONE, 2017)
# What was measured:
# Details in all cases: concentration: 1 μM, replicates: in singlicate; n = 1
# [1] = test system: MAP3K3
# [2] = test system: MAP3K4
# [3] = test system: MAP4K2
# [4] = test system: MAP4K3
# [5] = test system: MAP4K4
# [6] = test system: MAP4K5
# [7] = test system: MAPKAPK2
# [8] = test system: MAPKAPK5
# [9] = test system: MARK1
# [10] = test system: MARK2
# [11] = test system: MARK3
# [12] = test system: MARK4
# [13] = test system: MAST1
# [14] = test system: T1, MEK1
# T1 construct: gene MAP2K1
# [15] = test system: T2, MEK2
# T2 construct: gene MAP2K2
# [16] = test system: T3, MEK3
# T3 construct: gene MAP2K3
# [17] = test system: T4, MEK4
# T4 construct: gene MAP2K4
# [18] = test system: T5, MEK5
# T5 construct: gene MAP2K5
# [19] = test system: T6, MEK6
# T6 construct: gene MAP2K6
# [20] = test system: MELK
# 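Further: KINOMEscan kinase panel screen.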
SMILES,%Inh [1] [%],%Inh [2] [%],%Inh [3] [%],%Inh [4] [%],%Inh [5] [%],%Inh [6] [%],%Inh [7] [%],%Inh [8] [%],%Inh [9] [%],%Inh [10] [%],%Inh [11] [%],%Inh [12] [%],%Inh [13] [%],%Inh [14] [%],%Inh [15] [%],%Inh [16] [%],%Inh [17] [%],%Inh [18] [%],%Inh [19] [%],%Inh [20] [%]
CN1c2ccc(-c3ccc(C(=O)NCCO)cc3)cc2-c2[nH]ncc2S1(=O)=O,40,0,26,11,27,25,0,0,38,24,0,35,0,0,27,25,0,68,1,32
Cl.Cn1ccc(-c2cccc(Nc3ccnc4cc(-c5nccs5)ccc34)c2)n1 [GW525701],0,10,14,0,20,0,21,0,28,100,0,0,12,0,0,0,8,86,0,0
Cl.Cl.c1ccc(-c2cc3ccncc3cc2OC2CCNCC2)cc1 [GSK1122999],0,18,0,0,10,0,25,0,0,0,0,5,0,0,5,0,23,16,0,17
Cc1ccc(O)cc1Nc1cc(C(F)(F)F)nc2ccc(-c3ccncc3)cc12 [GW630823],0,0,0,0,0,0,0,0,0,9,0,4,0,0,5,0,0,0,0,0
CNc1nccc(-c2c(-c3ccc(F)cc3)ncn2CCCN2CCOCC2)n1 [SB-222516],0,17,0,0,0,8,0,0,0,9,0,35,20,0,12,15,23,46,0,24
COc1ccc(Nc2nccc(N3CCC(NC(=O)c4cccc(NC(C)=O)c4)C3)n2)cc1 (stereo not shown) [GSK1379732],0,0,0,0,0,0,0,0,0,0,3,0,42,0,0,0,18,19,0,0
CCc1nc(-c2cccc(C)c2)c(-c2ccnc(NC(=O)c3ccccc3)c2)s1,22,0,0,0,,0,0,0,,0,0,28,25,5,2,7,4,54,0,22
CN1CCC(n2cnc(-c3ccc(F)cc3)c2-c2ccnc(NC3CCNCC3)n2)CC1 [SB-229482],0,1,12,0,0,0,8,6,8,13,0,6,27,0,0,18,0,0,0,0
CS(=O)(=O)CCNCc1ccc(-c2ccc3ncnc(Nc4ccc(OCc5ccccc5)c(Cl)c4)c3c2)o1.Cl [GW574783],0,0,0,1,0,5,16,0,0,0,3,9,23,10,0,3,15,85,0,23
Cl.O=S(=O)(c1cccc(F)c1)c1ccc(Nc2ncnc3cc(Br)sc23)cc1Cl [GSK306886],0,9,0,0,0,0,0,0,0,0,0,1,0,0,6,0,22,26,38,0
Nc1nc(-c2ccccn2)c(-c2ccnc3ccccc23)s1 [GW548057],0,4,0,0,4,0,0,0,0,0,4,0,9,8,12,2,12,32,10,26
Fc1ccc(Nc2nccc(-c3c(-c4ccc(Cl)cc4)nn4ncccc34)n2)cc1F [GW829058],40,17,34,0,1,6,3,0,16,15,34,25,26,29,42,27,30,14,13,0
Nc1n[nH]c2nnc(-c3ccccc3)cc12 [SB-517389],0,32,0,0,3,0,5,0,0,0,0,0,0,0,0,0,24,38,0,0
COc1ccc(NC(=O)c2ccc(-c3cc(-c4nnc(C)o4)ccc3C)cc2)cc1 [GW595885],0,20,0,0,4,0,25,0,0,0,0,0,5,0,0,0,9,0,0,0
Cl.c1ccc(Cn2ncc3cc(Nc4ncnc5ccccc45)ccc32)cc1 [GW273749],0,0,0,0,0,0,13,0,0,0,0,0,0,0,7,0,0,99.7,6,0
Clc1ccc(-c2cc(-c3c[nH]nc3-c3ccccn3)ccn2)cc1 [GW681251],0,19,0,0,63,18,13,0,0,0,0,0,0,39,0,0,2,0,0,40
CCCc1ccc(S(=O)(=O)NC2CCN(c3ccnc(Nc4ccc(OC)cc4)n3)C2)cc1 (stereo not shown) [GSK1379737],0,0,0,0,0,0,29,0,0,0,0,0,43,0,0,0,12,0,0,0
CC(C)N1CCC(n2cnc(-c3ccc(F)cc3)c2-c2ccnc(N)n2)CC1 [SB-223132],0,26,0,0,0,0,1,0,0,0,14,15,0,0,22,0,0,31,3,8
NC(=O)c1sc(-n2cnc3ccccc32)cc1OCc1ccccc1F [GSK1024306],0,23,0,0,8,21,0,0,0,0,0,1,11,0,0,0,20,69,0,23
FC(F)(F)c1ccc(-c2cc(-c3c[nH]nc3-c3ccccn3)ccn2)cc1 [GW599550],0,0,0,0,60,8,28,0,0,0,0,2,0,5,0,0,18,8,0,0
Cc1ccc(NC(=O)c2cccc(C#N)c2)cc1-c1ccc(C(=O)Nc2ccncc2)cc1 [GSK1398463],0,35,0,11,4,0,24,0,0,0,0,0,17,0,10,0,0,4,31,0
O=C(Nc1ccccc1)Nc1ccc(Oc2ccc3nccn3n2)cc1,9,21,0,0,0,0,0,0,0,0,9,7,0,17,32,0,0,0,0,10
O=C(Nc1n[nH]c2nc(-c3ccco3)c(Br)cc12)c1ccc(CN2CCCC2)cc1.O=C(O)[C@H](O)[C@@H](O)C(=O)O [SB-742352],0,4,34,0,4,24,0,0,0,1,0,2,6,0,0,0,0,83,0,3
Cn1cc(-c2ccc3c(c2)CCN3C(=O)Cc2cccc(C(F)(F)F)c2)c2c(N)ncnc21 [GSK2606414],0,12,0,0,10,10,100,0,6,0,0,7,0,0,0,0,22,6,0,8
Fc1cccc(COc2ccc(Nc3ncnc4cc[nH]c34)cc2Cl)c1,0,4,0,0,21,7,4,26,0,36,9,0,65,12,21,18,20,47,0,6
O=C(CCO)NCCn1ccc2ncnc(Nc3ccc(Oc4cccc(C(F)(F)F)c4)c(Cl)c3)c21,0,0,0,3,3,0,0,0,0,4,0,0,0,0,34,0,0,99.4,0,0
Nc1nc(-c2ccc3c(N)n[nH]c3c2)cc(N2CCC[C@@H](C(=O)Nc3ccccc3)C2)n1.O=C(O)C(F)(F)F.O=C(O)C(F)(F)F [GSK2288359],0,28,0,0,5,6,0,0,0,0,0,0,0,0,8,3,0,50,8,13
Cl.c1ccc(Cn2ccc3cc(Nc4ncnc5ccccc45)ccc32)cc1 [GW275568],0,5,0,1,4,3,7,0,17,28,1,30,0,14,6,11,19,84,5,9
c1ccc(-c2ccc3c(-c4ccnc(Nc5ccc6c(c5)OCCO6)n4)cnn3n2)cc1 [GW818941],0,14,6,4,23,20,5,13,0,0,0,9,8,17,3,0,9,5,0,0
Cc1cccc(-c2nc(Nc3ccc4[nH]nnc4c3)c3ccccc3n2)n1 [GW867587],0,0,0,0,0,0,0,0,0,0,18,3,17,7,16,5,0,19,0,0
